# Screening data deposited in PubChem by several laboratories.
# CYP2C19 inhib – blockers of cytochrome P450 2C19 activity – biochemical, luminescence, ADME assay, primary screen | P33261 | CYP2C19 Supersomes, luciferin-H EGE luminescence, 30 min | inhibition, % at 5 µM | hit rate 21% among 96,000 | AID 778, 2007;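 active = CYP2C19 inhibition above a set limit at 5 µM in the primary screen, cut at about 50% in these data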
# CYP2C19 act – human CYP2C19 activators, primary screen, biochemical, luminescence. Cytochrome P450 2C19 (Homo sapiens), P33261. recombinant CYP2C19, luciferin-H EGE luminescence; stronger effect = higher value; 0 = fully inhibited enzyme, 1 = untreated enzyme. activation factor at 5 µM. 96,000 tested, under 10 active;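 active = activation factor of at least 2 at 5 µM in the primary screen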
# CYP2C9 activ – human CYP2C9 activators, primary screen, biochemical, luminescence | Cytochrome P450 2C9 (Homo sapiens), P11712 | recombinant CYP2C9, luciferin-H conversion; stronger effect = higher value; factor 1 = untreated enzyme, 0 = blocked | activation factor at 5 µM | hit rate 1.4% among 96,000 | AID 1024, 2008;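 active = activation factor of 2 or more for CYP2C9 at a 5 µM dose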
# Target sequence (P11712 whole entry, looked up): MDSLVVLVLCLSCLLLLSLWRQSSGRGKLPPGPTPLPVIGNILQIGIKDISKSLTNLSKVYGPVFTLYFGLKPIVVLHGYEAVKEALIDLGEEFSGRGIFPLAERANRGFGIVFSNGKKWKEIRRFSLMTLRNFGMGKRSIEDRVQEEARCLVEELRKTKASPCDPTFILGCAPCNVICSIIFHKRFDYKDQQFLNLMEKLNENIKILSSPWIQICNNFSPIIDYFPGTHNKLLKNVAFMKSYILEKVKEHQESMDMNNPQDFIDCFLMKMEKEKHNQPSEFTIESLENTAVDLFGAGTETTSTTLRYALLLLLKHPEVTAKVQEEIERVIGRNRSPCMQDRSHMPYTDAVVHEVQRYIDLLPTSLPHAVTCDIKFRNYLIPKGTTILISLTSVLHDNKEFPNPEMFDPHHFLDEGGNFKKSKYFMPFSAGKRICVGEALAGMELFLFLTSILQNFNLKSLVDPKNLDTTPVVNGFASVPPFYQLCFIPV
# sEH inh – soluble epoxide hydrolase inhibitors, primary screen, biochemical, human sEH. recombinant human sEH enzymatic activity assay. inhibition, % at 2 µM. hit rate 0.34% among 91,000; in the data active = inhibition above about 80%
# sEH activator – soluble epoxide hydrolase activators, primary screen, biochemical, human sEH; Bifunctional epoxide hydrolase 2 (Homo sapiens), P34913; purified human sEH enzymatic activity, activator screen; activation, % at 2 µM; hit rate 0.04% among 91,000; AID 717, 2007; in the data active = activation above about 37%
# CYP2C9 inh – blockers of cytochrome P450 2C9 activity – biochemical, luminescence, ADME assay, primary screen; P11712; CYP2C9 Supersomes, luciferin-H conversion; inhibition, % at 5 µM; hit rate 20% among 96,000; AID 777, 2007;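 active = blocking of liver enzyme CYP2C9 beyond about 50% at 5 µM, limit read from the data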
# Hits are given with their value; - = inactive; . = not tested or not shown. Most compounds without a hit are left out; they make up all but 27% or so of the library.
SMILES,CYP2C19 inhib,CYP2C19 act,CYP2C9 activ,sEH inh,sEH activator,CYP2C9 inh
CC1=C(CC(=O)c2ccccc2)C(=O)c2ccccc2C1=O,62.7,-,-,-,-,67.5
COc1ccc(OCCC(=O)N2CCCCC2)cc1,85.3,-,-,-,-,-
COC(=O)CN(c1cc(C(F)(F)F)ccc1Cl)S(C)(=O)=O,56,-,-,-,-,-
COc1ccc(-n2c(Cc3cccn3C)nnc2SCC(=O)Nc2ccc(C(C)=O)cc2)cc1,-,-,-,-,-,-
CCC(CO)n1c(SCc2cc(=O)oc3cc(C)ccc23)nc2ccccc2c1=O (stereo unspecified),96.9,-,-,-,-,98.1
CCN(CC)c1ccc(C2CC(=O)Nc3cc(OC)c(OC)cc32)cc1 (stereo unspecified),-,-,-,-,-,-
CCn1cc(SCC(=O)Nc2cc(C)on2)c2ccccc21,55,-,-,-,-,-
CCn1c(COc2cccc(C)c2C)nnc1SCC(=O)N1CCN(c2ccc(OC)cc2)CC1,-,-,-,-,-,-
Cc1ccc(S(=O)(=O)N(C)CCCC(=O)n2nc(C)cc2C)cc1,88.8,-,-,-,-,-
Cc1ccccc1-n1c(Cn2c(=O)sc3ccccc32)nnc1SCC(=O)N1CCOCC1,-,-,-,-,-,-
CC(C)(C)c1cnnn1-c1ccc(-c2csc(N)n2)cc1,-,-,-,.,.,-
COc1ccc(Nc2ncccc2C(=O)NCc2ccccc2)cc1,84.5,-,-,-,-,78.9
COCc1cc(C)nc(OCC(=O)N/N=C\c2cc(C)n(-c3cccc(C(F)(F)F)c3)c2C)c1C#N,-,-,-,-,-,65.1
CCCOC(=O)c1ccc(NC(=O)CCOc2ccccc2)cc1,-,-,-,-,-,68.4
COC(=O)c1ccc(CSc2nnc(-c3c[nH]c4ccccc34)n2C)o1,93,-,-,.,.,78
O=C(C1CCCCC1)N1CCCc2ccccc21,67.3,-,-,-,-,-
Cc1nnc(SCC(=O)Nc2ccc(N3CCOCC3)cc2)n1-c1ccccc1,-,-,-,-,-,-
O=C(Cc1cccc2ccccc12)NNC(=O)Nc1cccc(Cl)c1,56,-,2.2,-,-,-
CCCN1C(=O)c2ccccc2NC1c1ccc(OC)cc1O (stereo unspecified),81,-,-,-,-,-
COc1ccccc1CNC(=O)COC(=O)c1ccc(S(=O)(=O)N2CCCC2)cc1,-,-,-,-,-,-
CCOc1nc(NCc2ccco2)nc(Nc2ccc(OC)cc2)n1,-,-,-,-,-,-
COc1cc(C(=O)Nc2ccc3c(c2)OCCO3)ccc1OC(C)C,55.4,-,-,-,-,-
CC(CCc1ccccc1)NC(=O)CN1CCN(Cc2ccccc2)C1=O (stereo unspecified),-,-,-,-,-,-
O=C(NCCN1CCOCC1)c1ccc2c(c1)ncn2C1CCCCC1,-,-,-,-,-,-
O=C(CN1C(=O)C2C3C=CC(C3)C2C1=O)Nc1nc2ccccc2[nH]1 (stereo unspecified),-,-,-,-,-,-
SMILES,CYP2C19 inhib,CYP2C19 act,CYP2C9 activ,sEH inh,sEH activator,CYP2C9 inh
CCc1nc2ccc(C)cc2c(C(=O)NC2CCCCC2C)c1C (stereo unspecified),-,-,-,-,-,71
CCNS(=O)(=O)c1ccc(NS(=O)(=O)c2cc(C)ccc2C)cc1,63.7,-,-,-,-,96.9
O=C(COc1ccccc1)N1CCN(S(=O)(=O)Cc2ccccc2)CC1,-,-,-,-,-,-
COc1cccc(CNC(=O)C2CCCN(S(=O)(=O)c3cccc4nonc34)C2)c1 (stereo unspecified),-,-,-,-,-,-
CC(C)(C)NS(=O)(=O)c1cnc(Cl)c(Cl)c1,90,-,-,-,-,-
COc1ccc(-c2c(C#N)c(N)nc3c2c(=O)n(C)c(=O)n3C)cc1Cl,.,.,.,-,-,.
COc1ccccc1C(=O)Nc1ccc(S(=O)(=O)N2CCOCC2)cc1,-,-,5.2,-,-,-
O=C(CCC1CCCCC1)Nc1ccccc1-c1ccccc1,-,-,-,-,-,-
COC(=O)c1cc(CC(=O)c2ccc(O)cc2O)c(C)o1,94,-,-,-,-,54
COC(=O)CCCNC(=O)OCc1ccc([N+](=O)[O-])cc1,-,-,-,-,-,-
COc1ccc(S(=O)(=O)NCC(=O)N(CC(=O)NCC2CCCO2)c2cc(C)ccc2C)cc1 (stereo unspecified),-,-,-,-,-,-
CCOC(=O)c1c(C)[nH]c(C)c1C(=O)CSc1nnc(-c2ccncc2)n1Cc1ccccc1,100,-,-,-,-,98
O=P(O)(CCc1ccncc1)CN1CCCCC1,-,-,-,.,.,-
Cn1c(Oc2ccccc2NCc2cccc(Br)c2)cc(=O)n(C)c1=O,-,-,-,-,-,-
CCn1c(SCC(=O)Nc2cc(C)ccc2C)nc2c(c1=O)SC(C)C2 (stereo unspecified),-,-,-,.,.,76.2
O=C(CN1CCCCC1)Nc1cccc(Oc2ccccc2)c1,77,-,-,-,-,90
COc1ccc(C(C(=O)NC2CCCCC2)N(C(=O)c2cccs2)c2ccc3c(c2)OCO3)cc1 (stereo unspecified),-,-,-,-,-,53
Cc1cccc(CSc2ncnc3nc[nH]c23)c1,72,-,-,.,.,-
Cc1nnc(SCC(=O)N(Cc2ccccc2)C(C)C)n1-c1ccccc1,-,-,-,-,-,-
COc1cc(/C=C2/C(=O)N=C(N)N2C)cc(OC)c1OC,-,-,-,-,-,-
COc1ccc(CC(=O)Nc2ccc(S(=O)(=O)Nc3nc(C)cc(C)n3)cc2)cc1,-,-,-,-,-,-
Cc1onc(-c2ccccc2Cl)c1C(=O)Nc1nnc(Cc2ccc(Cl)cc2)s1,-,-,-,-,-,88
Cc1cc(C)cc(OCC(=O)Nc2cccc(-c3nnc(-c4ccco4)o3)c2)c1,67,-,-,-,-,80
FC(F)(F)c1cccc(NC(=S)Nc2ccc(Cl)cc2Cl)c1,-,-,-,-,-,-
CCOc1cccc(-c2nnc3sc(COc4ccc(Cl)cc4)nn23)c1,-,-,-,-,-,-
O=C1c2cccnc2C(=O)N1Cc1ccc2c(c1)OCO2,-,-,-,.,.,-
COc1cccc(C(=O)Nc2cccnc2)c1,-,-,-,-,-,-
COc1cccc(C(=O)O/N=C/c2ccc(Sc3ccc(C)cc3)nc2)c1,-,-,-,-,-,-
